BRCA1 expr up: increases BRCA1 expression | AID 624202 | Potency, µM (series often up to 46.1 µM), hits mostly activators | MCF7-BRCA1-FFLuc reporter, luminescence, 48 h; response scale: scaled: vehicle 0%, 10 µM genistein 100% | 380,000 compounds, 1.1% hits; also: nearly all actives have a fitted effect of over 80% in size
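Reporter cells (MCF7, BRCA1 promoter-firefly luciferase) received library compounds across a concentration series for 48 h. End-point luminescence was measured and concentration-effect curves derived after normalization.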
GLP-1R agonist: agonists of human GLP-1 receptor | HEK293 GLP-1R CRE-luciferase, luminescence, 4-6 h; cells express a hypersensitive GLP-1R form | AID 624172 | Potency, µM (titrated, usually from 45.6 µM), usual class: activators | 380,000 compounds, 0.007% hits
Target sequence (P43220 whole entry, looked up): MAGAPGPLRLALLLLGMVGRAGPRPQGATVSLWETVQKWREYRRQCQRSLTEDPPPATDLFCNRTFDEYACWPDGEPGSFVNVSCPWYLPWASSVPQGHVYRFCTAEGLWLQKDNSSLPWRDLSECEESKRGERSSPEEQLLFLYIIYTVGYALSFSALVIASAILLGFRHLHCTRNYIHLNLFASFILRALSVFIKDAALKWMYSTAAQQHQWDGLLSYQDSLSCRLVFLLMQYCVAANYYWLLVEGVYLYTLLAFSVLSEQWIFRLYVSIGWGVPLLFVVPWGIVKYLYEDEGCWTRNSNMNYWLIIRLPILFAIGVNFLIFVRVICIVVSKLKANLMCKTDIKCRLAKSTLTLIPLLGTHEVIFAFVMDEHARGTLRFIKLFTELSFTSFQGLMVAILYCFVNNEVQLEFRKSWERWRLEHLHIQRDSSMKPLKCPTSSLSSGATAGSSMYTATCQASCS
GLP1R inv ag: inverse agonists of human GLP-1 receptor; HEK293 GLP-1R CRE-luciferase, luminescence, 24 h; GLP-1R form is constitutively active; Potency, µM (highest dose often 38.3 µM), most hits filed as inhibitors; 410,000 compounds, 1.6% hits; AID 624417; also: nearly all actives have a fitted effect of over 55% in size
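qHTS in 1536-well format: reporter HEK293 cells expressing constitutive GLP-1R activity in DMEM + 10% Nu serum, 24 hr with compounds at 37 deg C, luminescence read after 12 min with detection reagent.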
Mito fusion act: inhibitors of mitochondrial division or activators of mitochondrial fusion; 320,000 compounds, 0.23% hits; S. cerevisiae fusion-defective mutant growth rescue, CellTiterGlo 48 h; Potency, µM (highest dose often 46.1 µM), most hits filed as activators; AID 485298; also: nearly all actives have a fitted effect of over 45% in size
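Temperature-sensitive fusion-defective S. cerevisiae (e.g. fzo1-1, mgm1-5) were grown with compound in YPEG medium (3% ethanol, 3% glycerol) for 48 hours at 37C. Growth rescue was measured as viability by CellTiterGlo luminescence after 10 minutes at ambient.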
HEK293 tox: cytotoxic in the GLP-1 receptor inverse agonist counter-screen. HEK293 cAMP-luciferase reporter cells, luminescence, 24 h. Potency, µM (doses to about 38.3 µM), hits mostly inhibitors. 410,000 compounds, 0.13% hits;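 also: loss of luciferase light is scored as toxicity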
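Step one: seed cells (200 cells/uL, DMEM with 10% Nu serum, 1% pen-strep). Step two: 12-hour incubation at 37 deg C. Step three: pin 23 nL compound, incubate 24 hr. Step four: add luciferase reagent, read luminescence 12 min later.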
Of the large screens only hits and unclear results are named; the others gave an inactive call; ! = a repeat was not active. Compounds with a hit are over-represented: about 2.8% of the library has one in this group of screens. Calls follow the shape of the dose curve; as a rule, active = well fitted curve in the direction sought with a large enough effect; inconclusive = small, poorly fitted or top-dose-only effect, or another doubt; inactive = no such curve, though single readings can be large; an effect the other way counts as inactive or inconclusive.

C=CCOC(=O)C1=C(C)NC(C)=C(C(=O)OCC=C)C1c1ccco1	GLP1R inv ag 11µM
CN(Cc1ccon1)Cc1cn(C)nc1-c1ccc(Oc2ccccc2)cc1	GLP1R inv ag inconclusive
Cn1cc(CCC(=O)NCc2cccc(Cl)c2)c2ccccc21	GLP1R inv ag inconclusive, Mito fusion act 31.6µM
Cc1cc(C)cc(OCCSc2nc3ccc(NC(=O)c4cccs4)cc3s2)c1	GLP1R inv ag 10µM (no result: GLP-1R agonist, Mito fusion act)
Cc1ccc(-n2ncc3c(Nc4cccc(C)c4)ncnc32)cc1	BRCA1 expr up 2.82µM (no result: Mito fusion act)
N/C(=N\OC(=O)Cc1ccccc1)c1ccccc1Cl	BRCA1 expr up 14µM
Cc1ccc(Nc2nc(C)cs2)cc1	BRCA1 expr up 2.5µM
Cc1oc(C(C)(C)C)cc1C(=O)NC1CCN(Cc2ccccc2)CC1	GLP1R inv ag 13µM
Cc1cccc(C)c1NC(=O)c1cn(-c2ccccc2)nc1-c1ccccc1	none
O=C(NCc1ccccc1)c1onc(CSc2ccccc2)c1C(=O)NCC1CC1	GLP1R inv ag 3.5µM
Cn1cc(C(=O)N2CCN(c3cccc(Cl)c3)CC2)c(=O)c2cc(S(=O)(=O)N3CCCC3)ccc21	none (no result: BRCA1 expr up, GLP-1R agonist, Mito fusion act)
CCCOc1ccc(C(=O)Nc2ccc3c(c2)OCO3)cc1	BRCA1 expr up 3.16µM, GLP1R inv ag inconclusive
Cc1occc1C(=O)N/N=C/c1ccc(OCc2ccccc2)cc1	BRCA1 expr up 6.3µM, GLP1R inv ag inconclusive
CCOC(=O)c1c(C)[nH]c(C)c1C(=O)COC(=O)/C=C/c1cccc(Cl)c1	none
O=C(CSc1nnc(-c2ccncc2)n1-c1ccccc1)N1CCN(c2ccc(Cl)cc2)CC1	GLP1R inv ag inconclusive
CC(NS(=O)(=O)OCC(Cl)(Cl)Cl)c1ccc(C(C)(C)C)cc1 (configuration not stated)	GLP1R inv ag 5.6µM, HEK293 tox inconclusive
CC(C)OCCCNc1sc(S(=O)(=O)c2ccccc2)nc1S(=O)(=O)c1ccc(Cl)cc1	GLP1R inv ag inconclusive (no result: BRCA1 expr up, GLP-1R agonist, Mito fusion act)
O=C(N/N=C/c1cn(-c2ccccc2)nc1-c1cccs1)c1ccc(Cl)cc1	GLP1R inv ag 6.3µM
COc1cc(OC)nc(Oc2ccccc2C(=O)Oc2ccc(Cl)cc2)n1	GLP1R inv ag 3.2µM
COc1cc(CNC(=O)CCCCCCC(C)C)ccc1O	Mito fusion act 18µM!
Cc1ccc(S(=O)(=O)NCC(c2ccccc2)N2CCN(c3ccc(F)cc3)CC2)cc1 (configuration not stated)	GLP1R inv ag inconclusive
Cc1ccccc1OCC(O)CNC1CCC(NCC(O)COc2ccccc2C)CC1 (configuration not stated)	GLP1R inv ag 1.3µM, HEK293 tox inconclusive
CCCC(=O)NC(=S)Nc1ccc(S(=O)(=O)N2CCc3ccccc32)cc1	GLP1R inv ag 8.9µM (no result: Mito fusion act)
C[C@@H]1[C@@H](Sc2ccccc2)CC(=O)O[C@@H]1c1ccc(-c2ccccc2)cc1	GLP1R inv ag inconclusive (no result: Mito fusion act)
COc1cccc(NC(=O)C(C)C)c1	none
O=c1c2ccccc2nnn1CSc1ncnc2ccccc12	none
COc1ccccc1CNC(=O)CCn1c(=O)[nH]c2ccsc2c1=O	none
CN(CC(O)COc1ccccc1F)C1CCCCC1 (configuration not stated)	none
CC(C)C[C@H](N)c1cn([C@@H](CCCCN)C(=O)N2CCNCC2)nn1	GLP1R inv ag 0.89µM, HEK293 tox inconclusive
COc1ccc(C(C(=O)NC2CCCC2)N(C(=O)c2ccoc2C)c2cc(C)cc(C)c2)cc1 (configuration not stated)	none
CCOc1ccccc1C(=O)N1CCN(C(c2ccccc2)c2ccccc2)CC1	GLP1R inv ag inconclusive
COc1cccc(NC(=O)Nc2cccc(C(=O)O)c2)c1	GLP1R inv ag 2µM
Nc1c(-c2cccc(Cl)c2)cnn1-c1cccc(C(F)(F)F)c1	none
CC(=O)O[C@]1(C(C)=O)CC[C@H]2[C@@H]3C=C(Cl)C4=CC(=O)[C@@H]5C[C@@H]5[C@]4(C)[C@H]3CC[C@@]21C	Mito fusion act 21µM
CCc1cccc(NC2c3ccccc3C(=O)N2c2ccc(C)cn2)c1 (configuration not stated)	GLP1R inv ag 13µM
COc1ccc(/C=N\NC(=O)c2ccccc2Br)cc1COc1ccc(F)cc1	none

Compound activity (PubChem BioAssay)
